Screens: PubChem BioAssay, several laboratories
pPAFAH inh: inhibitors of human plasma PAF acetylhydrolase (pPAFAH). 330,000 compounds, 1.5% hits. Q13093. inhibition, % at 3.39 µM. recombinant pPAFAH, FP-rhodamine probe fluorescence polarization;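 active means inhibition above the mean inhibition across the screen plus 3 SD, cut at about 25% in these data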;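 further: inhibitors block binding of the rhodamine activity-based probe so polarization drops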
PfM18AAP inh: blocks P. falciparum M18 aspartyl aminopeptidase; recombinant PfM18AAP, H-Glu-NHMec fluorogenic cleavage; inhibition, % at 7.35 µM; 290,000 compounds, 1.2% hits; AID 1822;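 active means inhibition above the campaign mean inhibition over all tested compounds plus 3 SD, cut at about 28% in these data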
PAFAH2 inh: PAFAH2 (human) inhibition | Q99487 | recombinant PAFAH2, FP-rhodamine activity probe, fluorescence polarization | inhibition, % at 3.39 µM | 340,000 compounds, 0.99% hits;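 active means inhibition above the mean over all tested compounds plus 3 SD, cut at about 30% in these data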;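 further: inhibitors block probe labeling of enzyme so polarization drops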
PAFAH1B2 FP inh: blocks human PAF acetylhydrolase 1b catalytic subunit 2; recombinant PAFAH1B2, FP-rhodamine activity probe, fluorescence polarization; P68402; 340,000 compounds, 1.2% hits; AID 492953; inhibition, % at 3.39 µM;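 active means inhibition above the mean of all tested compounds plus 3 SD, cut at about 24% in these data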
Target sequence (P68402 whole entry, looked up): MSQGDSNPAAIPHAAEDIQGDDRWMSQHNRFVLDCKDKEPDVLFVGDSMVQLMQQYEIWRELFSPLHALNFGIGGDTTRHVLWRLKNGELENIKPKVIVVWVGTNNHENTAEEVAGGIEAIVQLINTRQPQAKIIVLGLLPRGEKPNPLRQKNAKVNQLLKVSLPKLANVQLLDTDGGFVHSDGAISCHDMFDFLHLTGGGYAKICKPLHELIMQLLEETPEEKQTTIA
PAFAH1B3 FP inh: blocks human PAF acetylhydrolase 1B catalytic subunit 3; Q15102; recombinant PAFAH1B3, FP-rhodamine probe, fluorescence polarization; inhibition, % at 3.39 µM; 340,000 compounds, 0.28% hits;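 active means inhibition above the screen-wide average of all tested compounds plus 3 SD, cut at about 25% in these data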
Target sequence (Q15102 whole entry, looked up): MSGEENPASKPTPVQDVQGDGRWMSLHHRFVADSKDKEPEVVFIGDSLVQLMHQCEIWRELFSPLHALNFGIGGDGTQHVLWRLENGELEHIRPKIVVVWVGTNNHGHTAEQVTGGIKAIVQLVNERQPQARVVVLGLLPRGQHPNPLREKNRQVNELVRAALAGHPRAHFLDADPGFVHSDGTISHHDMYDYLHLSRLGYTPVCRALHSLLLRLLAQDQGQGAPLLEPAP
Pemphigus Ab inh: human desmoglein-3 autoantibody binding inhibition | P32926 | DSG3-coupled beads, scFv-anti-DSG3-GFP binding, flow cytometry; stronger effect = lower value | binding (percent of control), % at 10 µM | 310,000 compounds, 0.48% hits | AID 588358;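 active means binding more than 3 SD below its plate's average and above zero; inconclusive means below that plate limit but binding exactly zero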;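 further: hits lower antibody fragment binding to DSG3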
pPAFAH confirm: pPAFAH (human) inhibition, confirmed; 2,300 compounds, 72% hits; recombinant pPAFAH, FP-Rh probe fluorescence polarization; AID 463230; shares compounds with pPAFAH inh; inhibition, % at 3.39 µM;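 active means mean inhibition of the triplicate above the hit cutoff set for the earlier primary screen, cut at about 25% in these data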
Large screens that a line does not name were inactive (follow-up assays come after a bar, where shown). An excerpt weighted towards active compounds, which were near 3.8% of everything screened.

Cc1ccc(NC2=C/C(=N/S(=O)(=O)c3cccs3)c3ccccc3C2=O)cc1	pPAFAH inh 53, PAFAH1B3 FP inh 45 | pPAFAH confirm 65
O=C(O)c1ccc(N/N=C/c2ccc(-c3cc(Cl)ccc3Cl)o2)cc1	pPAFAH inh 36.9 | pPAFAH confirm 55.6
Cc1cc(C)c(S(=O)(=O)N(C)CC(=O)N2CCCCC2)c(C)c1	pPAFAH inh 51.6 | pPAFAH confirm inactive
O=C(NC1CCCCC1)c1cccc(S(=O)(=O)N2CCCCC2)c1	none
O=C(CSc1nnc(SCc2ccccc2)s1)N/N=C/C=C/c1ccco1	pPAFAH inh 44.2 | pPAFAH confirm 40.2
COc1cc(CN(C(=O)c2cccs2)C2CCS(=O)(=O)C2)cc(OC)c1OC (configuration not stated)	none
O=C(Nc1ccc(Oc2ccccc2)cc1)C1CCN(c2c3c(nc4ncnn24)CCC3)CC1	pPAFAH inh 75.5 | pPAFAH confirm 75.0
CCCn1c(N)c(N(CCOC)C(=O)c2cc3c(s2)CCCCC3)c(=O)[nH]c1=O	none
COC(=O)c1sc(N2C(=O)C(=O)/C(=C(/O)c3ccccc3)C2c2ccco2)nc1C (configuration not stated)	none
O=C(N/N=C/c1c[nH]c2ccccc12)c1cccc([N+](=O)[O-])c1	none
Cc1cc(NC(=O)c2ccc(NC(=O)C(C)C)cc2)no1	pPAFAH inh 40.8 | pPAFAH confirm inactive
Nc1c(C(=O)NC2CC2)sc2nc3c(c(-c4ccco4)c12)CC/C3=C/c1ccco1	pPAFAH inh 89, PAFAH2 inh 46, PAFAH1B2 FP inh 28, PAFAH1B3 FP inh 56 (no result: Pemphigus Ab inh) | pPAFAH confirm 48
CC(=O)CN1Cc2ccccc2/C1=N\C(=O)Nc1ccccc1	pPAFAH inh 70.5 | pPAFAH confirm inactive
S=c1[nH]nc(-c2ccccc2)n1Cc1ccccc1	none
COc1ccc(C2=NS(=O)(=O)N(C)C(C(=O)N3CCc4ccccc4C3)=C2)cc1OC	none
Cc1ccc(O)c(C(=O)c2cnn(C(=O)c3cccc(S(=O)(=O)N(C)C)c3)c2)c1	none (no result: pPAFAH inh, PfM18AAP inh)
CC1(OC(=O)CCc2ccccc2)C(=O)C=C2C=C(c3ccc(C#N)cc3)N(Cc3ccccc3)C=C2C1=O (configuration not stated)	none (no result: PfM18AAP inh)
CCN(CC)S(=O)(=O)c1ccc(C(=O)NNC(=O)c2csc(N3CCOCC3)n2)cc1	pPAFAH inh 48 (no result: PfM18AAP inh) | pPAFAH confirm inactive
O=C(c1ccco1)n1nc(NCc2ccccc2)nc1NCc1ccccc1	none (no result: Pemphigus Ab inh)
Cn1c(=O)c(Nc2ccc(O)cc2)c2c3c(cccc31)C(=O)c1ccccc1-2	pPAFAH inh 40.7 | pPAFAH confirm 39.7
O=C(N/N=C/c1cccc(O)c1)c1ccc(NC(=O)C2CCCCC2)cc1	none (no result: pPAFAH inh)
CCOc1ccc(S(=O)(=O)Nc2cccc(C(=O)N(C)CC(=O)Nc3ccc(OC)cc3)c2)cc1	none (no result: pPAFAH inh, PfM18AAP inh, Pemphigus Ab inh)
Cc1ccc(C(=O)Oc2oc(-c3ccccc3)nc2C=Nc2ccc(N(C)C)cc2)cc1	none
Cc1cccc(-n2cc(-c3ccccc3)c3c(NN4CCOCC4)ncnc32)c1	pPAFAH inh 74.6 | pPAFAH confirm inactive
COC1=CC(=O)C(O)=C(CCCCCCC/C=C/CCCCCCCC2=C(O)C(=O)C=C(OC)C2=O)C1=O	pPAFAH inh 95, PAFAH2 inh 101, PAFAH1B2 FP inh 94, PAFAH1B3 FP inh 41 (no result: PfM18AAP inh) | pPAFAH confirm 95
O=C(O)c1cccc(N/N=C/c2cc(Br)cc(Br)c2O)c1	pPAFAH inh 45.4, PAFAH2 inh 36.8 | pPAFAH confirm 44.1
CCc1ccc(NC(=O)C2CCCN(S(=O)(=O)c3cccs3)C2)cc1 (configuration not stated)	Pemphigus Ab inh inconclusive
CNc1ccccc(-c2ccc3cc4c(cc3n2)OCO4)c1=O	pPAFAH inh 84 | pPAFAH confirm inactive
O=C(Oc1ccc(OC(=O)C2CCC2)cc1)C1CCC1	pPAFAH inh 42.4 | pPAFAH confirm inactive
COc1ccc(S(=O)(=O)c2c(N)n(Cc3ccco3)c3nc4ccccc4nc23)cc1	pPAFAH inh 36.1 | pPAFAH confirm inactive
Cc1ccc(NC(=O)c2cc(C)n(-c3cccc(C)c3)c2C)cc1	pPAFAH inh 71.3 | pPAFAH confirm 76.7
COC(=O)c1cc(O)cc(OC)c1Oc1cc(C)cc(O)c1C(=O)O	pPAFAH inh 35.1 (no result: PfM18AAP inh) | pPAFAH confirm inactive
CCOC(=O)C1CC(=NO)c2ccc(OC)c(OC)c2C1 (configuration not stated)	none (no result: pPAFAH inh, PfM18AAP inh, PAFAH2 inh, PAFAH1B2 FP inh, PAFAH1B3 FP inh)
CCN(CC)C(=O)[C@H]1C[C@H](CC(=O)NC/C=C(\C)CCC=C(C)C)C(=O)N2CCc3c([nH]c4cc(CCC(=O)N(C)C)ccc34)[C@]12C	pPAFAH inh 63.1 (no result: PfM18AAP inh) | pPAFAH confirm 49.6
O=C(CCCc1ccccc1)NCCS(=O)(=O)N1CCN(c2ccccc2F)CC1	none (no result: PfM18AAP inh)
COc1ccc2c(c1)cc(C(=O)N/N=C/c1c(O)c(C(=O)O)cc3ccccc13)n2C	pPAFAH inh 59, PAFAH2 inh 39, PAFAH1B3 FP inh 29, Pemphigus Ab inh inconclusive | pPAFAH confirm 84
O=C(O)c1ccc(N/N=C/c2ccc(-c3cccc(Cl)c3)o2)cc1	pPAFAH inh 65.4 | pPAFAH confirm 46.6
CCc1ccc(C2C(C(C)=O)=C(C(=O)OC)Nc3nnnn32)cc1 (configuration not stated)	none
CN1/C(=C\C=C2/C(=O)Oc3ccccc3C2=O)C(C)(C)c2ccccc21	pPAFAH inh 34.7 (no result: PAFAH2 inh, PAFAH1B2 FP inh, PAFAH1B3 FP inh, Pemphigus Ab inh) | pPAFAH confirm inactive
O=C(/C=C/c1ccc(Cl)cc1)c1cccnc1	none
Cc1cccc(N2CCN(C(=O)c3ccccc3NC(=O)C3CC=CCC3C(=O)O)CC2)c1 (configuration not stated)	none (no result: Pemphigus Ab inh)
Cc1ccc(-c2cc(-c3ccco3)c(C#N)c(=O)[nH]2)cc1	pPAFAH inh 34.8 (no result: Pemphigus Ab inh) | pPAFAH confirm inactive
COCCNC(=O)C(=O)c1cc(C)n(-c2ccc([N+](=O)[O-])cc2)c1C	pPAFAH inh 36 | pPAFAH confirm 28
O=C(CSc1nnc(SCc2ccc(Cl)cc2)s1)N/N=C/c1c[nH]c2ccccc12	pPAFAH inh 40.7 | pPAFAH confirm 34.5
Cc1ccc(-c2cc(-c3ccc(C)o3)nc(N)c2C#N)cc1	none
Cc1ccc(S(=O)(=O)/N=C2\C=C(Nc3ccc(O)cc3)C(=O)c3ccccc32)cc1	pPAFAH inh 38, PAFAH2 inh 35, PAFAH1B2 FP inh 27, PAFAH1B3 FP inh 61 (no result: PfM18AAP inh) | pPAFAH confirm 33
Nc1ccc2nc(-c3cccc(-c4nc5ccc(N)cc5[nH]4)n3)[nH]c2c1	pPAFAH inh 35.1, PAFAH1B2 FP inh 32.2, PAFAH1B3 FP inh 29.7 | pPAFAH confirm 53.7
Cn1nnc(NC(=S)NC(=O)c2cc(Cl)ccc2Cl)n1	none
O=[N+]([O-])c1ccc(N=Nc2c(Cl)cc(O)cc2Cl)cc1	pPAFAH inh 46 | pPAFAH confirm 39
Cc1ccc(/C=C/C(=O)c2ccccc(=O)c2O)c(C)c1	pPAFAH inh 69.3 | pPAFAH confirm inactive
